Compound activity: PubChem, National Center for Advancing Translational Sciences (NCATS)
Pf Dd2 inh = inhibitors of Plasmodium falciparum Dd2 growth. Potency, µM (titrated, usually from 28.9 µM), without a hit: at the top dose activity, negative = inhibition, hits mostly inhibitors. AID 1347417. P. falciparum Dd2 growth, SYBR Green, 72 h. 120,000 tested, 4.3% active; active means well fitted inhibition curve with a large enough effect;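 further: plate controls were DMSO vehicle for no effect and reference drug for full effect; nearly all actives have a fitted effect of over 65% in size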
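Infected erythrocytes (Dd2, 0.3% parasitemia, 2.5% hematocrit final) are added to compound in RPMI-1640/Albumax II medium, grown 72 h at 37C in low oxygen, then lysed with saponin/Triton-X containing SYBR Green and read by fluorescence.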
Numbers without * were called inactive; i = inactive; [ ] = dose if it differs, or a comment. Only a selection was taken, and hits are over-represented in it overall. Potency means the concentration at half of the fitted maximal effect.

SMILES	Pf Dd2 inh
CCc1nc2c(c(-c3ccc(Cl)cc3)n1)CN(C(=O)c1ccc(F)cc1)CC2	-4%
CS(=O)(=O)N1CCCN(C(=O)C2(c3ccccc3)CC2)c2ccccc21	-25%
c1cncc(CN2CCn3c(nnc3C3CCCNC3)C2)c1 (centres undefined)	17%[44.1 µM]
O=C(NCCc1cnccn1)c1cccc(S(=O)(=O)NC2CCOC2)c1 (centres undefined)	6%
O=C(C1CCCC1)N1CC2(CCN(Cc3cccnc3)CC2)Cc2ccccc21	10µM*
COc1ccc(-c2cn3c(n2)sc2cc(C(=O)NCCCN4CCN(C)CC4)ccc23)cc1	2.5µM*
Cc1onc(-c2cnn(C)c2NCCc2ccccc2)c1C(=O)N1CCN(C)C(=O)C1	-12%[44.1 µM]
COc1ccc(-c2cc(N3CCN(C(=O)c4ccc(C)nc4)CC3)n[nH]2)cc1	i
COc1ccc(CN2Cc3cc(NC(=O)c4ccc(Cl)cc4)ccc3OC(C)C2=O)c(OC)c1 (centres undefined)	i
O=C(NC[C@H]1O[C@H](Cc2cc(-c3ccc(F)cc3)on2)CC[C@@H]1O)c1ccc(F)cc1	-3%[44.1 µM]
CCc1nc2c(c(-c3ccc(O)cc3)n1)CCN(Cc1cccn1C)CC2	8.9µM*
CN1C[C@@H](NC(=O)c2ccc(F)cc2)C[C@H]1c1nc(-c2cncnc2)no1	i
O=C(C1CCCC1)N1CC2(CCN(Cc3cccnc3)C2)Cc2ccccc21 (centres undefined)	6.3µM*
CNC(=O)[C@@H]1C[C@H](n2cc(C(C)(C)NC(=O)c3ccccc3OC)nn2)CN1	7%
CCc1nc2c(c(-c3ccc(Cl)cc3)n1)CN(C(=O)COC)CC2	2%
Fc1cc(F)cc(Cc2nc3nccc(-c4ccco4)n3n2)c1	-17%
Cc1ccc(C(=O)N2CCC[C@H]2c2nc(-c3ccccc3Cl)no2)cc1	18%
COc1ccccc1-c1nc(C(=O)NC2CC2)n2ccncc12	-19%[44.1 µM]
Cc1ccc(NC(=O)c2ccc3c(c2)N(C)C2CCCCN2C3=O)cc1C (centres undefined)	i
O=C(NCc1ccc(F)cc1)C1CCN(C(=O)c2ncn3c2COC(c2ccccc2)C3)CC1 (centres undefined)	i
Cc1ccc2c(CNC3CCCC3)c(C(=O)O)n(Cc3ccc(F)cc3)c2c1	-3%
CCCS(=O)(=O)N1CCC2(CC1)C(OC)CN2c1cccc(F)c1 (centres undefined)	i
COc1ccc(-c2cc([C@H]3CN4CC[C@H]3C[C@@H]4CNS(=O)(=O)c3ccccc3)n(C)n2)cc1	i
COCCN1C(=O)CC[C@@]2(C(=O)N3CCOCC3)CCCC[C@H]12	21%
O=C(NCc1cccnc1)c1nc(-c2ccc(Cl)nc2)c2ccccn12	58%
SMILES	Pf Dd2 inh
COc1ccc(C(=O)Nc2nc3n(n2)C(c2ccccc2)C=C(c2ccccc2)N3)cc1 (centres undefined)	i
CNC(=O)[C@@H]1C[C@@H](n2cc(CNC(=O)Nc3cc(C)ccc3C)nn2)CN1	0%
CSCC(=O)N1C[C@@H](NC(=O)NC2CCCCC2)C[C@H]1C(=O)N(C)CC(N)=O	21%[44.1 µM]
Cc1ccc(CN2C(=O)OC(c3cccc(NC(=O)c4ccccc4)c3)C2C(=O)NCCC(C)C)cc1 (centres undefined)	7.1µM*
COc1ccc(CCNC(=O)c2c(C)noc2-c2ccc(OC(F)(F)F)cc2)cc1OC	i
CC1(C)[C@H]2CC[C@@H](CNC(=O)c3ccncc3)[C@@H]1C2	-12%[44.1 µM]
Cn1ncc2c(C(=O)N3CCCC3)cc(-c3ccc(Cl)nc3)nc21	0%[44.1 µM]
Cc1nnc(-c2cc(C(=O)NC3CCOCC3)ccn2)n1CCc1ccccc1	i
COc1ccccc1C(=O)N1CCC2(CC1)N(C)C(=O)CS2(=O)=O	1%
CCOc1cc(=O)n2c(c1C(=O)Nc1cccc(OC)c1)CCCCC2	i
Cc1nnsc1C(=O)N[C@H]1CCN(C(=O)c2ccco2)[C@H](C(=O)N[C@@H](Cc2cccs2)C(N)=O)C1	0%
Cc1nc(C)c(C(=O)N2CCc3onc(-c4cccc(F)c4)c3C2)s1	-14%
CN(C)c1nccnc1OC1CCN(C(=O)CCC(=O)c2ccc(F)cc2)C1 (centres undefined)	5.6µM*
OC(c1nc(Nc2cccc(Cl)c2)n[nH]1)C1CC1 (centres undefined)	-13%[44.1 µM]
Cc1cc2nc3n(c(=O)c2n1CC(=O)Nc1ccc(Br)cc1F)CCCCC3	-5%
COc1ncccc1-c1cnc2[nH]cc(CC(=O)Nc3ccncc3)c2c1	i
Cc1cccc(NC(=O)N2CC3CC(C2)[C@H]2CCCC(=O)N2C3)c1 (some centres undefined)	-13%
CCOc1cc(C(=O)N2CCC[C@H]2c2nc(-c3ccc(C)cc3)no2)cc(OCC)c1OCC	i
COc1ccc(Cl)cc1NC(=O)c1cc2ccc3ccc(C)[nH]c3c2n1	11µM*
CC(=O)N1CCN([C@H]2[C@@H]3OC[C@@H](O3)[C@@H](NC(=O)NC3CCCCC3)[C@@H]2O)CC1	29%[44.1 µM]
O=C(N[C@H]1CO[C@H]2[C@@H]1OC[C@H]2OCc1ccccc1)c1ccc(C(F)(F)F)cc1	i
Cc1nc(-c2ccccc2)cc([C@H]2CN3CC[C@H]2C[C@@H]3CN(Cc2ccco2)Cc2ccco2)n1	1.1µM*
CN(C)c1ccc(C(=O)N2CC[C@@H](CC(=O)O)[C@@H](CCN3CCCCC3)C2)cc1	i
CCNC(=O)NC[C@H]1C[C@@H]2CCN1C[C@@H]2c1cc(-c2ccc(OC)c(OC)c2)nc(C)n1	-20%
Cc1nnc(C2CCCCCN2S(=O)(=O)c2cccnc2)o1 (centres undefined)	i
SMILES	Pf Dd2 inh
COC1C(=O)N(c2cccc(F)c2)C12CCN(C(=O)CC1CCN(C(C)=O)CC1)CC2 (centres undefined)	-7%
C#CCNC(=O)c1cc(-c2cccc(C(F)(F)F)c2)c2nncn2n1	14µM*
CC(C)Cc1nc2ccc(NC(=O)C[C@H]3NC(=O)c4ccccc4NC3=O)cc2[nH]1	-11%
O=C(N[C@@H]1CCN(C(=O)c2ccc(CO)cc2)C[C@H]1O)c1cccnc1	17%
Cc1cccc(NC(=O)N2C[C@@H](F)C[C@H]2C(=O)N2CCc3ccccc3C2)c1C	7.9µM*
CCc1nc2c(c(-c3ccc(Cl)cc3)n1)CCN(Cc1ccccc1)CC2	i
Cc1nc(-c2cccs2)cc([C@H]2CN3CC[C@H]2C[C@@H]3COC(=O)NC2CCCCC2)n1	i
CCN1CCN(C(=O)c2ccc3c(c2)N(Cc2ccc(Cl)cc2)C(=O)c2ccccc2S3=O)CC1 (centres undefined)	0.5µM*
O=C(c1cncnc1)N1C[C@@H](COCC2CC2)[C@H](c2ccncc2)C1	21%
CC(C)(C)OC(=O)N1CCC(c2c(C(=O)NCCN3CCC(Cc4ccccc4)CC3)cnn2-c2ccccc2)CC1	2.8µM*
O=C(Nc1ccc(F)cc1F)N1CCOC[C@H](Oc2ccc(C(F)(F)F)cc2)C1	2%[44.1 µM]
CCOC(=O)C1CCN(C(=O)C2CCN(C3=NS(=O)(=O)C(c4ccc(C)c(C)c4)=C3C)CC2)CC1	4µM*
CCN(CC)Cc1ccc2c(c1)CN(C(=O)c1cccc(F)c1)CCO2	6.3µM*
COc1cccc(NC(=O)NC[C@H]2O[C@H](Cc3cc(-c4ccc(F)cc4)on3)CC[C@@H]2O)c1	-25%
O=[S+]([O-])(c1ccccc1)N1CC(Oc2ccc3c(c2)OCO3)C1	-6%
O=C1NC2(CCN(Cc3ccccc3)C2)Oc2ccccc21 (centres undefined)	i
CC(C)C(=O)N1CCC(N2C(=O)C(O)C23CCCCC3)CC1 (centres undefined)	-2%
